# Measured values from publication PMC7862700, “An all-to-all approach to the identification of sequence-specific readers for epigenetic DNA modifications on cytosine”.
# Assays:
# Assay in all cases: DAPPL (digital affinity profiling via proximity ligation, sequencing); 10 mM Tris-HCl pH 7.5, 50 mM NaCl, 1 mM DTT, 4% glycerol, room temperature, 30 min; GST-TFs on glutathione beads, 16-mer random dsDNA library, 0.1% formaldehyde crosslink after washing; high values mean tight binding
# FLI1 = molecular target: T1, FLI1 (Homo sapiens, UniProt Q01543 1-452); conditions: protein: recombinant; tags: N-terminal GST; dsDNA, one strand shown
# T1 sequence: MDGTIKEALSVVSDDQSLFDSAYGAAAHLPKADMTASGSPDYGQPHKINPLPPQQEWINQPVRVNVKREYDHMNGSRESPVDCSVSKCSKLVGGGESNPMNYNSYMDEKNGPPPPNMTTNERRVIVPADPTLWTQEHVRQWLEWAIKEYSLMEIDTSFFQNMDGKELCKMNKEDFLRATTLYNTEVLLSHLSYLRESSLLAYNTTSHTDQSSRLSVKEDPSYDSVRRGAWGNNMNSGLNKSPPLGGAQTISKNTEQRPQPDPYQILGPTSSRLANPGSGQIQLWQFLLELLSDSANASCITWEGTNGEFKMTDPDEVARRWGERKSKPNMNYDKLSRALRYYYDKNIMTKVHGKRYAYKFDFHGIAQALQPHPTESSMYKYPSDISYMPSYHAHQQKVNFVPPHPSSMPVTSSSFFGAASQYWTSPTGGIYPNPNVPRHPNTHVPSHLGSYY
# Procedure, shortened: (§1)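 GST fusions of human transcription factors were expressed in yeast and captured with glutathione beads. Once given DNA barcodes and pooled alongside a tag-only sample, they were incubated for 30 min at room temperature with 200 nmole of a random double-stranded 16-mer DNA library in Tris/NaCl/DTT/glycerol buffer, then washed, crosslinked (0.1% formaldehyde), proximity-ligated, PCR-amplified and sequenced on an Illumina NextSeq500. The binding signal of each hexamer is its read frequency for a factor divided by its frequency for the tag-only sample.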
# ELK1 = molecular target: T2, ELK1 (Homo sapiens, UniProt P19419 1-428); conditions: protein: recombinant; tags: N-terminal GST; dsDNA, one strand shown
# T2 sequence: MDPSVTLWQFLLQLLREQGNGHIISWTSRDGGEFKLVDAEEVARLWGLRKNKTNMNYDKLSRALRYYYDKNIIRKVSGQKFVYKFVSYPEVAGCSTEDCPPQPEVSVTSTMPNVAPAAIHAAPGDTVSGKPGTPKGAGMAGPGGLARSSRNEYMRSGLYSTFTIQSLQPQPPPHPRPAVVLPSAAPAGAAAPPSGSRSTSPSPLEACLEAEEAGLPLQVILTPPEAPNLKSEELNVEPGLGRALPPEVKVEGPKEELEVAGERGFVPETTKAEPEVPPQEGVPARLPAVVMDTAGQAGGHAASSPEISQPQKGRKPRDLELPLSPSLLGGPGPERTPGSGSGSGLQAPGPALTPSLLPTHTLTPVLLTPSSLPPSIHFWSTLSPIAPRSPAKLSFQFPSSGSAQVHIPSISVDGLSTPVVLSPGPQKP
# Procedure, shortened: as §1
# GABPA = molecular target: T3, GABPA (Homo sapiens, UniProt Q06546 1-454); conditions: protein: recombinant; tags: N-terminal GST; dsDNA, one strand shown
# T3 sequence: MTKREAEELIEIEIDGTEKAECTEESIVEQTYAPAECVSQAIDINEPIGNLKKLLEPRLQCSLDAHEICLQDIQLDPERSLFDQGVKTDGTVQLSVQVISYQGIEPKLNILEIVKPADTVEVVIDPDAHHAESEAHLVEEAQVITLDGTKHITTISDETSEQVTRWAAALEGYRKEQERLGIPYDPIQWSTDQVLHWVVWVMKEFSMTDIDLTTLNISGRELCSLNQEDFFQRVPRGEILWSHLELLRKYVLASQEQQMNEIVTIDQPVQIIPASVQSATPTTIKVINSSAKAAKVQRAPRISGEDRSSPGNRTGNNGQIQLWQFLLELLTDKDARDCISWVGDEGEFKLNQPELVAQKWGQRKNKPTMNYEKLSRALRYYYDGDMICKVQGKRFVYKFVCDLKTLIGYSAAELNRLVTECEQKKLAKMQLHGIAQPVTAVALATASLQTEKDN
# Procedure, shortened: as §1
# ERG = molecular target: T4, ERG (Homo sapiens, UniProt P11308 1-479); conditions: protein: recombinant; tags: N-terminal GST; dsDNA, one strand shown
# T4 sequence: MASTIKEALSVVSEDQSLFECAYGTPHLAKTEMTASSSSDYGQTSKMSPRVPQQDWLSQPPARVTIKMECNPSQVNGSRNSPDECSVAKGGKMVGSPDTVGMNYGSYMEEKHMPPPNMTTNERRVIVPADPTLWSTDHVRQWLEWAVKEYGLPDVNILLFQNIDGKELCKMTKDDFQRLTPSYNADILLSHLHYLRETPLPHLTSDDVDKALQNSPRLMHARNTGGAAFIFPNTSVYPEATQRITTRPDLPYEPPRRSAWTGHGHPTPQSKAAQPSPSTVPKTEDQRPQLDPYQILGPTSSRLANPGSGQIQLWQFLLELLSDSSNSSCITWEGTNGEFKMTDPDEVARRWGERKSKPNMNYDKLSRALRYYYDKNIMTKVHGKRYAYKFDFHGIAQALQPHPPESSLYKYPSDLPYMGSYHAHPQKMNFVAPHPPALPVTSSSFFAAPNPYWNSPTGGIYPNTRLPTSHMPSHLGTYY
# Procedure, shortened: as §1
# ELF1 = ELF1 (Homo sapiens, UniProt P32519 1-619); conditions: protein: recombinant; tags: N-terminal GST; dsDNA, one strand shown
# Procedure, shortened: as §1
# EHF = molecular target: T5, EHF (Homo sapiens, UniProt Q9NZC4 1-300); conditions: protein: recombinant; tags: N-terminal GST; dsDNA, one strand shown
# T5 sequence: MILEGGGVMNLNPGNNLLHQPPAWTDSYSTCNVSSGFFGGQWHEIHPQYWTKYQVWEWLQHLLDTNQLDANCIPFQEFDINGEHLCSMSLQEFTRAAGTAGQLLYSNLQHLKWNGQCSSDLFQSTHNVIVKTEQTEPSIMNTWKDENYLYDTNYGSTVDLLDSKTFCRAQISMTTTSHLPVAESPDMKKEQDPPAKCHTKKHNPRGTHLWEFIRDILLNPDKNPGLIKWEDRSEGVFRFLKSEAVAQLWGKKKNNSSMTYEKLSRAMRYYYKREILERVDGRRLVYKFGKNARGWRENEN
# Procedure, shortened: as §1
# SPI1 = SPI1 (Homo sapiens, UniProt P17947 1-270); conditions: protein: recombinant; tags: N-terminal GST; dsDNA, one strand shown
# Procedure, shortened: as §1
# SPIB = SPIB (Homo sapiens, UniProt Q01892 1-262); conditions: protein: recombinant; tags: N-terminal GST; dsDNA, one strand shown
# Procedure, shortened: as §1
# ELK3 = molecular target: T6, ELK3 (Homo sapiens, UniProt P41970 1-407); conditions: protein: recombinant; tags: N-terminal GST; dsDNA, one strand shown
# T6 sequence: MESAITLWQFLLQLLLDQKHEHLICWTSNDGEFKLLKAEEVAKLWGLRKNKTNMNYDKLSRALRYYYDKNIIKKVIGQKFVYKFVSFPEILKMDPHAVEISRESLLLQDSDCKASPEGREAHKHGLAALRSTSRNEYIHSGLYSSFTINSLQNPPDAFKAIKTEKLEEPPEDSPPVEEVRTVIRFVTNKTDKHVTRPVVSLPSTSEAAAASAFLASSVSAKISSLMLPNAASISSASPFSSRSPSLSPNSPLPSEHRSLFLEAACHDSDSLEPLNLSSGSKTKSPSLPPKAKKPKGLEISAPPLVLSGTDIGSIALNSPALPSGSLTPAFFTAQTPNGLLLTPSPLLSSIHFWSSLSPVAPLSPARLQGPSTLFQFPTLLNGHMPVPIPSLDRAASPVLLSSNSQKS
# Procedure, shortened: as §1
# FEV = molecular target: T7, FEV (Homo sapiens, UniProt Q99581 1-238); conditions: protein: recombinant; tags: N-terminal GST; dsDNA, one strand shown
# T7 sequence: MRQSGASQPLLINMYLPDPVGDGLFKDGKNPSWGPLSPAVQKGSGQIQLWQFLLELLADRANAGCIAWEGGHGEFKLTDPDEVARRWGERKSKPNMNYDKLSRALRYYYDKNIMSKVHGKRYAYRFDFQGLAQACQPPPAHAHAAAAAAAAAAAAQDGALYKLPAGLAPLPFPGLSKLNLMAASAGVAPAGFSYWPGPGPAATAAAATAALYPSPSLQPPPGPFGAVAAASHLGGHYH
# Procedure, shortened: as §1
# ETV5 = ETV5 (Homo sapiens, UniProt P41161 1-510); conditions: protein: recombinant; tags: N-terminal GST; dsDNA, one strand shown
# Procedure, shortened: as §1
# HSF1 = HSF1 (Homo sapiens, UniProt Q00613 1-529); conditions: protein: recombinant; tags: N-terminal GST; chain copies: 3; dsDNA, one strand shown
# Procedure, shortened: as §1
# SPIC = molecular target: T8, SPIC (Homo sapiens, UniProt Q8N5J4 1-248); conditions: protein: recombinant; tags: N-terminal GST; dsDNA, one strand shown
# T8 sequence: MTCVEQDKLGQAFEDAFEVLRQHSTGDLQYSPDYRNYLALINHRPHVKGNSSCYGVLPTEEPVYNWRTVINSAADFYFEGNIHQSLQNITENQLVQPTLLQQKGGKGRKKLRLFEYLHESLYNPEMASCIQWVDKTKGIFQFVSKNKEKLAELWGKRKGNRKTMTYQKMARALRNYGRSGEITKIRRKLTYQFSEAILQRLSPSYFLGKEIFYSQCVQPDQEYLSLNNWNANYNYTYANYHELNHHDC
# Procedure, shortened: as §1
# ELF4 = ELF4 (Homo sapiens, UniProt Q99607 1-663); conditions: protein: recombinant; tags: N-terminal GST; dsDNA, one strand shown
# Procedure, shortened: as §1
# ELK4 = molecular target: T9, ELK4 (Homo sapiens, UniProt P28324-2 1-405); conditions: protein: recombinant; tags: N-terminal GST; dsDNA, one strand shown
# T9 sequence: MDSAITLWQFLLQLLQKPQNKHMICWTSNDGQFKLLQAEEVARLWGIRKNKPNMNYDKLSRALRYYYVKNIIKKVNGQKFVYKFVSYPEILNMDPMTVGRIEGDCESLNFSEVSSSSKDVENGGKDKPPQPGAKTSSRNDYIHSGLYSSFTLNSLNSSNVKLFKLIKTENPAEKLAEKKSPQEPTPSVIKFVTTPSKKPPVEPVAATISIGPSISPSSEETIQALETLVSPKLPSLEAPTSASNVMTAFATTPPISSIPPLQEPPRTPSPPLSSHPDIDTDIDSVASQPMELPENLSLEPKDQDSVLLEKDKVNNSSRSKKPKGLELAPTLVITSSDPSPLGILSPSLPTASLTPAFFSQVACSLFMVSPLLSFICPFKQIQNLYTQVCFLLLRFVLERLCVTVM
# Procedure, shortened: as §1
# ETV2 = molecular target: T10, ETV2 (Homo sapiens, UniProt O00321 1-342); conditions: protein: recombinant; tags: N-terminal GST; dsDNA, one strand shown
# T10 sequence: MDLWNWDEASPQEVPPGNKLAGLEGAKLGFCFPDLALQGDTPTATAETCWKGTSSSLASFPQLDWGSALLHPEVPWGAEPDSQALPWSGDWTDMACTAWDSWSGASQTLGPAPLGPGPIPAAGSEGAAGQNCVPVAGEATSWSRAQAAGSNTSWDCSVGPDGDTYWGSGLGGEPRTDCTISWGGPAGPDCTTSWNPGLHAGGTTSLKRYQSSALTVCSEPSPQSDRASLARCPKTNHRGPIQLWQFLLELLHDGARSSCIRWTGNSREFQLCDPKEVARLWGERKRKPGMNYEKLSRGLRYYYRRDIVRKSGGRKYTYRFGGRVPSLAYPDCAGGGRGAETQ
# Procedure, shortened: as §1
# ELF3 = molecular target: T11, ELF3 (Homo sapiens, UniProt P78545 1-371); conditions: protein: recombinant; tags: N-terminal GST; dsDNA, one strand shown
# T11 sequence: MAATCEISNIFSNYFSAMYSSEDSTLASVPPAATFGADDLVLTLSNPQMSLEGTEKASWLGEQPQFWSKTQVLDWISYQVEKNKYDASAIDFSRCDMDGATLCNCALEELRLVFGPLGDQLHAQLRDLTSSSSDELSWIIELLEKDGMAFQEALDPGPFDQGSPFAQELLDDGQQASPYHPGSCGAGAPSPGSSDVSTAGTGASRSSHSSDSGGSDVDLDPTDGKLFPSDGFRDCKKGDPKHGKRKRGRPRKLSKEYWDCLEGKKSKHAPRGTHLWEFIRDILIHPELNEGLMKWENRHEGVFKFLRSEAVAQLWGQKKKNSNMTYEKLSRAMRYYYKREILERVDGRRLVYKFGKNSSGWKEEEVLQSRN
# Procedure, shortened: as §1
# CRX = CRX (Homo sapiens, UniProt O43186 1-299); conditions: protein: recombinant; tags: N-terminal GST; dsDNA, one strand shown
# Procedure, shortened: as §1
# ETV1 = ETV1 (Homo sapiens, UniProt P50549 1-477); conditions: protein: recombinant; tags: N-terminal GST; dsDNA, one strand shown
# Procedure, shortened: as §1
# Sequence of ETV1 (P50549 whole entry): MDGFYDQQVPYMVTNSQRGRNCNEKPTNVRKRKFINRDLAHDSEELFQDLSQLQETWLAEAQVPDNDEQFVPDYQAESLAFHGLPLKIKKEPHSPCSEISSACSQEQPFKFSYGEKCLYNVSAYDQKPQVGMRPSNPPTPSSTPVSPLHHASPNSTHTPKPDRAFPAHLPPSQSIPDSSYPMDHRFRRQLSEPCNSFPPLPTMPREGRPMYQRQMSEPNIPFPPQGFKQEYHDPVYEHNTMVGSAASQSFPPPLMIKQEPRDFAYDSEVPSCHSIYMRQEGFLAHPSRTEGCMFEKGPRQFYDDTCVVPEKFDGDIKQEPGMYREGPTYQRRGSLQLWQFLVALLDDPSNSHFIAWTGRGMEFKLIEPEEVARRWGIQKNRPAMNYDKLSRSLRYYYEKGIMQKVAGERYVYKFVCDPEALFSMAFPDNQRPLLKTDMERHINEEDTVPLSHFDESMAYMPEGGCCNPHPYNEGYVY
# Sequence of SPIB (Q01892 whole entry): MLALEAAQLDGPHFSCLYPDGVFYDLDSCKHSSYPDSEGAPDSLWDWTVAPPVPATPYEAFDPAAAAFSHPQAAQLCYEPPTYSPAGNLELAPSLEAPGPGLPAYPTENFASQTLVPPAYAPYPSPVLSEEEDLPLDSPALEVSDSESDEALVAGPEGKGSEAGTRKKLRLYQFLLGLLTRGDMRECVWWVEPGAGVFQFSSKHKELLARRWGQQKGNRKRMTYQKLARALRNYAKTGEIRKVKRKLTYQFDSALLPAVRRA
# Sequence of ELF4 (Q99607 whole entry): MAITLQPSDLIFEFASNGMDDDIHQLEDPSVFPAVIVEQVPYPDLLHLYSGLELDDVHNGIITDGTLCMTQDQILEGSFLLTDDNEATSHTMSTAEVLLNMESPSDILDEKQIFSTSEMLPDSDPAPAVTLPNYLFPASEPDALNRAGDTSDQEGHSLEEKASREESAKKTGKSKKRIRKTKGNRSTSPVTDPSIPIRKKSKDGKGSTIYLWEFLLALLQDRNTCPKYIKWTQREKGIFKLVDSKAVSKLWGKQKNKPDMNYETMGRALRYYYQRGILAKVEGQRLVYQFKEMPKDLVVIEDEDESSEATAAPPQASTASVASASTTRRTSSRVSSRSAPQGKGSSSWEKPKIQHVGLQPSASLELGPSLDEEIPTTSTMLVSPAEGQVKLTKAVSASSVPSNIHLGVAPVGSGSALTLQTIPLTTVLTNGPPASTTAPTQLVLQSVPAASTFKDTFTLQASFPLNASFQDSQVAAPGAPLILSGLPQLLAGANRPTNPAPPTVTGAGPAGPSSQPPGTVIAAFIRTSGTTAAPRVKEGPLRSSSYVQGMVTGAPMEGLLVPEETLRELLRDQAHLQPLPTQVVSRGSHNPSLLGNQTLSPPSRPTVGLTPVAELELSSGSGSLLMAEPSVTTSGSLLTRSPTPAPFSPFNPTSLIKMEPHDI
# Sequence of ETV5 (P41161 whole entry): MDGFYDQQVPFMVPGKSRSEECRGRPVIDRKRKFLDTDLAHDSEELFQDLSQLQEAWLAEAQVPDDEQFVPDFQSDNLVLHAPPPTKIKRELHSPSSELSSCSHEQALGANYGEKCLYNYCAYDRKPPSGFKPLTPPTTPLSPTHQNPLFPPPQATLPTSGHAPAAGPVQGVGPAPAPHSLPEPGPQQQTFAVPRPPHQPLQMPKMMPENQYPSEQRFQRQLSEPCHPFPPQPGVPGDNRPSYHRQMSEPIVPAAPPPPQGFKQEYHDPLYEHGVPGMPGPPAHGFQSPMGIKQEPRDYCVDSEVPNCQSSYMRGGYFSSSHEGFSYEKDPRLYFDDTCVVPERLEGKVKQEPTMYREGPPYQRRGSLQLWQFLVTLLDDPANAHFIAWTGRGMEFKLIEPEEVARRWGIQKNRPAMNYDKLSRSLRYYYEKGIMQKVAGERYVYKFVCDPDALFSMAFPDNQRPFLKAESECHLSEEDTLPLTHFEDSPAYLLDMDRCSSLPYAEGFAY
# Sequence of HSF1 (Q00613 whole entry): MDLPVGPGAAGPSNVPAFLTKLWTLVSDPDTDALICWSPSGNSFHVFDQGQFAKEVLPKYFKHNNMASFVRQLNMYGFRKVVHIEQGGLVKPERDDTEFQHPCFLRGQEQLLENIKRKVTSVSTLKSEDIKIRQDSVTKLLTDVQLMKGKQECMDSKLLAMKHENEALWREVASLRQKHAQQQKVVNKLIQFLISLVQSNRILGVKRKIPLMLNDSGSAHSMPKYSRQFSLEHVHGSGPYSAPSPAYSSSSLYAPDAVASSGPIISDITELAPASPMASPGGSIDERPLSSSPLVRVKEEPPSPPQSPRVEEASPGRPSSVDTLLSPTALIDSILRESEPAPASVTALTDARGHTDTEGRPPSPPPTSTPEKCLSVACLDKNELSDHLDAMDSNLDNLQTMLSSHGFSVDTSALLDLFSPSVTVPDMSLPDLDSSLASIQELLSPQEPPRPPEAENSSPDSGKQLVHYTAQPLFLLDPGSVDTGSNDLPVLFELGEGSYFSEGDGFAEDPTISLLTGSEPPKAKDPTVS
# Sequence of CRX (O43186 whole entry): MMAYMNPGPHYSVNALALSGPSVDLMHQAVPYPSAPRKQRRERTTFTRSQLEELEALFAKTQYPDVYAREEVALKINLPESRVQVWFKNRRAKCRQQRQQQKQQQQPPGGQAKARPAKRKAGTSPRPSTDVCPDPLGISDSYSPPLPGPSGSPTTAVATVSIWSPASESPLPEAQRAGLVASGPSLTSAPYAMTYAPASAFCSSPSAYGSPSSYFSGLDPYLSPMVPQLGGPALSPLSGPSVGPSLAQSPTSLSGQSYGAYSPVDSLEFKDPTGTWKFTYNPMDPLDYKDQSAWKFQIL
# Sequence of ELF1 (P32519 whole entry): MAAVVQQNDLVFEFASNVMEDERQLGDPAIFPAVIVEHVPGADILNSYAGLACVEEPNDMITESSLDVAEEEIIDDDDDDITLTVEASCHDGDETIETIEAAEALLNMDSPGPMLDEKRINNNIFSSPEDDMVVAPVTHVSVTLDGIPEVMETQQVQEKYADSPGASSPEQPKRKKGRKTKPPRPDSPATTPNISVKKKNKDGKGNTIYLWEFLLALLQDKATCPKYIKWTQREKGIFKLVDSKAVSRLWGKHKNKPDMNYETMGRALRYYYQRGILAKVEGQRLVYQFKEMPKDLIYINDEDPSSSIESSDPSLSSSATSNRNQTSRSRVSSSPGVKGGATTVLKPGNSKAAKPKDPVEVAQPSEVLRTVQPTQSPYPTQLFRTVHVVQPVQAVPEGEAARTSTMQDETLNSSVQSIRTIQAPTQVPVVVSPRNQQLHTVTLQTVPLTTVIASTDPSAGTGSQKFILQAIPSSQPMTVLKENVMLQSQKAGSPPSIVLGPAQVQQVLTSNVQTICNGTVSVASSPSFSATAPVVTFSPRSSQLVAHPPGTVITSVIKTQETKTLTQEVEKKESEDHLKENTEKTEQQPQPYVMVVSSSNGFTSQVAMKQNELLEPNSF
sequence,measurement,setting,value
TACGTA,binding signal,FLI1,"1.41 fold enrichment (6-mer frequency, TF over GST control)"
same,binding signal,ELK1,"1.36 fold enrichment (6-mer frequency, TF over GST control)"
same,binding signal,GABPA,"1.31 fold enrichment (6-mer frequency, TF over GST control)"
same,binding signal,ERG,"1.2 fold enrichment (6-mer frequency, TF over GST control)"
same,binding signal,ELF1,"1.32 fold enrichment (6-mer frequency, TF over GST control)"
same,binding signal,EHF,"1.41 fold enrichment (6-mer frequency, TF over GST control)"
same,binding signal,SPI1,"1.35 fold enrichment (6-mer frequency, TF over GST control)"
same,binding signal,SPIB,"1.15 fold enrichment (6-mer frequency, TF over GST control)"
same,binding signal,ELK3,"1.37 fold enrichment (6-mer frequency, TF over GST control)"
same,binding signal,FEV,"1.27 fold enrichment (6-mer frequency, TF over GST control)"
same,binding signal,ETV5,"1.37 fold enrichment (6-mer frequency, TF over GST control)"
same,binding signal,HSF1,"1.23 fold enrichment (6-mer frequency, TF over GST control)"
same,binding signal,SPIC,"1.27 fold enrichment (6-mer frequency, TF over GST control)"
same,binding signal,ELF4,"1.33 fold enrichment (6-mer frequency, TF over GST control)"
same,binding signal,ELK4,"1.3 fold enrichment (6-mer frequency, TF over GST control)"
same,binding signal,ETV2,"1.33 fold enrichment (6-mer frequency, TF over GST control)"
same,binding signal,ELF3,"1.4 fold enrichment (6-mer frequency, TF over GST control)"
same,binding signal,CRX,"1.49 fold enrichment (6-mer frequency, TF over GST control)"
same,binding signal,ETV1,"1.4 fold enrichment (6-mer frequency, TF over GST control)"
